In the supplement of paper PMC10127200:
Where a name gives a salt, the structure may show the parent alone.

Tests used:
Assay in all cases: Euclidean distance of Cell Painting phenotypic profile (signed KS, 77 features) to DMSO centroid (dimensionless distance); 5 or 10 uM (library dependent); higher = stronger phenotypic change vs DMSO (phenoactivity)
Settings in all cases: 48 h
[1] = tested on: 786-O
Procedure, shortened: (§1)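 At 10 or 5 uM, as set by the library, and 0.1% DMSO final, compounds were applied for 48 h to five cancer lines and one healthy fibroblast line. Stained cells were imaged confocally at 20X in 9 fields per well, and Harmony extracted 77 features scored as signed Kolmogorov-Smirnov statistics against vehicle wells on the same plate. Profiles underwent plate-position correction, correlation weighting and replicate averaging at the top dose. Phenoactivity is the Euclidean distance from each such profile to the median vehicle profile.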

[2] = tested on: A549
Procedure, shortened: as §1

[3] = tested on: DU145
Procedure, shortened: as §1

[4] = tested on: FB
Procedure, shortened: as §1

[5] = tested on: HEPG2
Procedure, shortened: as §1

[6] = tested on: OVCAR4
Procedure, shortened: as §1

SMILES | Euclidean distance [1] | Euclidean distance [2] | Euclidean distance [3] | Euclidean distance [4] | Euclidean distance [5] | Euclidean distance [6]
Cc1ccc(NC(=O)c2ccc(CN3CCN(C)CC3)cc2)cc1Nc1nccc(-c2cccnc2)n1 [Imatinib Mesylate (STI571)] | 1.63 | 2 | 1.67 | 2.28 | 1.61 | 1.55
CC(C)C(=O)OCC(=O)[C@@]12O[C@H](C3CCCCC3)O[C@@H]1C[C@H]1[C@@H]3CCC4=CC(=O)C=C[C@]4(C)[C@H]3[C@@H](O)C[C@@]12C [Ciclesonide] | 1.71 | 2.49 | 2.88 | 2.36 | 2.25 | 2.09
Cc1cnc(-c2cc(N3CCN(C(=O)CCS(C)(=O)=O)CC3)ncc2Cl)c(C)c1 | 0.761 | 1.09 | 1.04 | 1.23 | 0.662 | 1.03
CC1(COc2ccc3c(c2)ncn3-c2ccc3cccc(N4CCC(N)CC4)c3n2)COC1 | 3.62 | 3.9 | 3.27 | 3.75 | 3.6 | 3.78
NS(=O)(=O)c1ccc(NC(=O)Nc2ccc(F)cc2)cc1 | 0.711 | 1.08 | 1.36 | 1.37 | 1.44 | 0.718
CNCCc1ccccn1 [Betahistine mesylate] | 0.848 | 0.566 | 1.17 | 0.999 | 0.422 | 0.933
CC(C)CCCCC(=O)N[C@@H](CCN)C(=O)N[C@H](C(=O)N[C@@H](CCN)C(=O)N[C@H]1CCNC(=O)[C@H]([C@@H](C)O)NC(=O)[C@H](CCN)NC(=O)[C@H](CCN)NC(=O)[C@H](CC(C)C)NC(=O)[C@@H](Cc2ccccc2)NC(=O)[C@H](CCN)NC1=O)[C@@H](C)O [Polymyxin B sulphate] | 1.64 | 0.815 | 1.39 | 1.53 | 0.717 | 0.928
Cc1ccc(NC(=O)c2cccc(N(C)C)c2)cc1NC(=O)c1ccc(O)cc1 | 2.67 | 2.66 | 2.38 | 2.03 | 1.55 | 2.26
COc1ccccc1OCCNCC(O)COc1cccc2[nH]c3ccccc3c12 (stereo not given) [Carvedilol] | 1.59 | 1.04 | 1.42 | 1.64 | 2.22 | 1.86
COc1c2occc2c(OC)c2c(=O)cc(C)oc12 [Khellin] | 1.37 | 0.619 | 0.84 | 0.769 | 1.17 | 0.887
Cn1c(=O)cc(N2CCC[C@@H](N)C2)n(Cc2cc(F)ccc2C#N)c1=O [Trelagliptin succinate] | 0.808 | 1.21 | 1.04 | 1.06 | 0.54 | 1.49
Cc1cc(/C=C/C#N)cc(C)c1Nc1ccnc(Nc2ccc(C#N)cc2)n1 [Rilpivirine] | 1.85 | 2.11 | 1.55 | 1.69 | 0.573 | 0.925
CC1=C(C(=O)OC(C)C)C(c2cccc([N+](=O)[O-])c2)C(C(=O)OC2CN(C(c3ccccc3)c3ccccc3)C2)=C(N)N1 (stereo not given) [Azelnidipine] | 1.85 | 3.31 | 1.12 | 1.17 | 1.44 | 2.01
Nc1nc2[nH]cc(CCc3ccc(C(=O)N[C@@H](CCC(=O)O)C(=O)O)cc3)c2c(=O)[nH]1 [Pemetrexed] | 1.73 | 2.69 | 1.14 | 0.521 | 1.85 | 3.1
CCCN1CCCC[C@H]1C(=O)Nc1c(C)cccc1C [Ropivacaine HCl] | 0.76 | 0.477 | 0.895 | 0.646 | 0.469 | 1.39
CCCCOc1ccc(C(=O)Nc2ccc(F)cc2F)cc1 | 1.45 | 1.45 | 1.14 | 1.28 | 0.872 | 1.5
Cc1nc(C(=O)NCC(=O)O)c(O)c2ccc(Oc3ccccc3)cc12 | 1.71 | 1.55 | 1.53 | 2.88 | 1.32 | 1.92
O=C1[C@@H]2[C@H]3CC[C@H](C3)[C@@H]2C(=O)N1C[C@@H]1CCCC[C@H]1CN1CCN(c2nsc3ccccc23)CC1 [lurasidone] | 1.37 | 1.25 | 1.92 | 1.35 | 0.479 | 1.27
Cl.NCCCC[C@H](N)C(=O)O [L-Lysine hydrochloride] | 0.954 | 1.04 | 0.836 | 0.872 | 1.27 | 0.646
CC(=O)Oc1ccccc1C(=O)Nc1ncc([N+](=O)[O-])s1 [Nitazoxanide] | 1.27 | 1.18 | 1.96 | 1.68 | 1.32 | 1.34
CN(C)Cc1c(C(=O)NCCOc2ccc(C(=O)NO)cc2)oc2ccccc12 | 2.9 | 4.31 | 3.96 | 3.8 | 4.14 | 3.47
Cc1cc(OCCCS(C)(=O)=O)cc(C)c1-c1cccc(COc2ccc3c(c2)OC[C@H]3CC(=O)O)c1 | 1.05 | 1.02 | 1.26 | 2.38 | 1 | 1.88
Nc1ncnc2c1c(-c1cccc(OCc3ccccc3)c1)cn2C1CC(CN2CCCC2)C1 (stereo not given) | 2.84 | 3.18 | 2.28 | 3.95 | 3.36 | 1.87

SMILES | Euclidean distance [1] | Euclidean distance [2] | Euclidean distance [3] | Euclidean distance [4] | Euclidean distance [5] | Euclidean distance [6]
CCN(CCCc1ccccc1)CCCc1ccccc1 [Alverine Citrate] | 0.97 | 1.06 | 1.22 | 1.12 | 0.789 | 1.01
OC[C@H]1O[C@@H](c2ccc(F)c(Cc3cc4ccccc4s3)c2)[C@H](O)[C@@H](O)[C@@H]1O [Ipragliflozin (ASP1941)] | 0.648 | 0.591 | 0.895 | 0.802 | 0.412 | 0.699
c1cnc2cc3c(cc2n1)[C@@H]1CNC[C@H]3C1 [Varenicline Tartrate] | 0.702 | 0.985 | 0.786 | 0.802 | 0.459 | 1.05
CCNC(=O)[C@@H]1CCCN1C(=O)[C@H](CCCNC(=N)N)NC(=O)[C@H](CC(C)C)NC(=O)[C@@H](CC(C)C)NC(=O)[C@H](Cc1ccc(O)cc1)NC(=O)[C@H](CO)NC(=O)[C@H](Cc1c[nH]c2ccccc12)NC(=O)[C@H](Cc1c[nH]cn1)NC(=O)[C@@H]1CCC(=O)N1 [Leuprorelin Acetate] | 1.85 | 1 | 1.17 | 0.933 | 0.582 | 0.958
COCCc1ccc(OCC(O)CNC(C)C)cc1 (stereo not given) [Metroprolol succinate] | 0.936 | 0.527 | 0.62 | 1.14 | 0.935 | 1.9
CC(C)(C)NC(=O)[C@@H]1CN(Cc2cccnc2)CCN1C[C@@H](O)C[C@@H](Cc1ccccc1)C(=O)N[C@H]1c2ccccc2C[C@H]1O [Indinavir Sulfate] | 0.896 | 0.551 | 0.801 | 0.953 | 0.739 | 1.27
C[N+](C)(C)CC(=O)O [Betaine] | 1.1 | 0.84 | 0.542 | 0.947 | 1.41 | 0.81
c1ccc(NCc2ccc(CNc3ccccn3)cc2)nc1 | 0.787 | 1.08 | 0.956 | 1.09 | 0.936 | 1.15
O=C(O)C(=O)O.[NH-][C@@H]1CCCC[C@H]1[NH-].[Pt+2] [Oxaliplatin] | 3.37 | 3.26 | 1.5 | 2.95 | 3.19 | 3.47
O=C(OCCOCCO)c1ccccc1Nc1cccc(C(F)(F)F)c1 [Etofenamate] | 0.974 | 0.683 | 1.59 | 1.79 | 0.744 | 0.722
O=C(/C=C/c1cccc(S(=O)(=O)Nc2ccccc2)c1)NO [Belinostat (PXD101)] | 1.71 | 2.39 | 2.38 | 1.82 | 1.99 | 1.12
O=C(O)/C=C/c1ccc(O)cc1 [p-Coumaric Acid] | 1.47 | 0.995 | 0.894 | 0.846 | 1.05 | 0.854
C#Cc1cccc(Nc2ncnc3cc(OC)c(OCCCCCCC(=O)NO)cc23)c1 | 3.46 | 4.62 | 2.02 | 3.43 | 1.85 | 1.93
CCCC(C)NC(=O)c1ccc(Cl)c(Cl)c1 (stereo not given) | 0.75 | 0.663 | 0.911 | 1.24 | 0.75 | 0.568
C[C@@H](N)c1ccc(C(=O)Nc2ccnc3[nH]ccc23)cc1 | 1.87 | 3.06 | 3.16 | 3.73 | 2.26 | 2.05
CC(C)(C)c1[nH]cnc1/C=c1\[nH]c(=O)/c(=C/c2ccccc2)[nH]c1=O [Plinabulin (NPI-2358)] | 3.18 | 3.25 | 4.17 | 2.89 | 4.1 | 2.86
Cc1cc(N2CCOCC2)ccc1Nc1nc(NC2CCCCC2)c2[nH]cnc2n1 | 1.79 | 2.73 | 1.25 | 1.29 | 1.78 | 1.73
CS(=O)(=O)CCNCc1ccc(-c2ccc3ncnc(Nc4ccc(OCc5cccc(F)c5)c(Cl)c4)c3c2)o1 | 3.78 | 3.57 | 3.75 | 4.09 | 4.37 | 3.36
CN1C(C(=O)Nc2ccccn2)=C(O)c2sccc2S1(=O)=O [Tenoxicam] | 0.866 | 1.16 | 1.02 | 0.733 | 2.05 | 1.22
CCCCCCCCCCCCCCCCOc1nc2ccc(C)cc2c(=O)o1 [Cetilistat] | 1 | 1.33 | 0.996 | 0.737 | 0.864 | 0.764
COc1cc(Br)c(Nc2nc(-c3c(C)nc4ncccn34)cs2)c(Br)c1 | 3.62 | 2.67 | 2.18 | 2.66 | 4.16 | 1.63
CC(O)c1cc(C(=O)N[C@@H](C)Cn2ccc(-c3ccc(C#N)c(Cl)c3)n2)n[nH]1 (stereo not given in full) [Darolutamide (ODM-201)] | 0.846 | 0.505 | 1.04 | 1.05 | 0.543 | 0.668
